Each structure is given as a SMILES string. For some assays here: Measured potencies and affinities stand elsewhere.

6 compounds from ChEMBL document CHEMBL3988442, “University of Dundee, Small-Polar-MMV Screening Library” (2021) can be followed below.

Common to all, as to parameters: scale not given: direction of the effect not stated beside the values
Assay [1] has as its target Protein translocase subunit SecA (Escherichia coli (strain K12)) (UniProt P10408). Nature of the assay: Assay to Identify E. coli SecA ATPase Inhibitors. The assay is classed as functional. The note with it: 30 µM.
For assay [2], the target named is T1, Ubiquitin-activating enzyme e1, putative (Leishmania donovani (strain BPK282A1)) (UniProt E9BSI1).
T1 sequence (whole entry): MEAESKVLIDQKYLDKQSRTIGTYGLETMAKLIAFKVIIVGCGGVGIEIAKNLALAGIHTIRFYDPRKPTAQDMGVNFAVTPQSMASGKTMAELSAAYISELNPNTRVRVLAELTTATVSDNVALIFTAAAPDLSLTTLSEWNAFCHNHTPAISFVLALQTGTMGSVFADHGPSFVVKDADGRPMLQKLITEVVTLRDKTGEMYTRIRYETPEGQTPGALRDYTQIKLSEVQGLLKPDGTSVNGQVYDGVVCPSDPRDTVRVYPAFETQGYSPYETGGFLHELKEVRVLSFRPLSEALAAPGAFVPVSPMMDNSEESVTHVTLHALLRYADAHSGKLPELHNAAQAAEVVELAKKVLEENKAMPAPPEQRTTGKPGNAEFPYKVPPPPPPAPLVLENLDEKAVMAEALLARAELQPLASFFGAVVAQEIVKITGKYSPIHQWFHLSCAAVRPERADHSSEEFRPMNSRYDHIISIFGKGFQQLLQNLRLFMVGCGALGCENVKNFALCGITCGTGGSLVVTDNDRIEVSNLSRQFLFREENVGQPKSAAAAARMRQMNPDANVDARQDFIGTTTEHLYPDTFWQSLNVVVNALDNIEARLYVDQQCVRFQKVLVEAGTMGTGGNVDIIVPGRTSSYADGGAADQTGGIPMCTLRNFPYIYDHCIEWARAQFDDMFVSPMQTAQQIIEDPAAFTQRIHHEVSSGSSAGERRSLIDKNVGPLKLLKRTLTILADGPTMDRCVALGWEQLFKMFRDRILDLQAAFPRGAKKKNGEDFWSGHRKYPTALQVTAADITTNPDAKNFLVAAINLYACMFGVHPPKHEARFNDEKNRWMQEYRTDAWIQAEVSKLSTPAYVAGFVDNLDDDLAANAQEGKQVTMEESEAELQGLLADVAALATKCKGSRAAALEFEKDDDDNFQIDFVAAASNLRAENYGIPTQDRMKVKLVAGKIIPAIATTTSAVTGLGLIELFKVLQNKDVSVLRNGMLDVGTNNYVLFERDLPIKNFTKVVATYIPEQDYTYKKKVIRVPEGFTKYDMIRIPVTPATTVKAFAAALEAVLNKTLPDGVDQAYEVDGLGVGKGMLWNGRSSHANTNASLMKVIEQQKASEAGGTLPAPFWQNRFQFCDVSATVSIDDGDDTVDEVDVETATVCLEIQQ
The assay is described as follows: Leishmania donovani Ubiquitin Activating Enzyme (LdE1). The note with it: 30 µM. The format is functional.

In assay [3] the target is T2, Aspartate--tRNA(Asp/Asn) ligase (Mycobacterium tuberculosis (strain ATCC 25618 / H37Rv)) (UniProt P9WFW3). Note: in the data most compounds retested in dose-response had high values.
T2 sequence (whole entry): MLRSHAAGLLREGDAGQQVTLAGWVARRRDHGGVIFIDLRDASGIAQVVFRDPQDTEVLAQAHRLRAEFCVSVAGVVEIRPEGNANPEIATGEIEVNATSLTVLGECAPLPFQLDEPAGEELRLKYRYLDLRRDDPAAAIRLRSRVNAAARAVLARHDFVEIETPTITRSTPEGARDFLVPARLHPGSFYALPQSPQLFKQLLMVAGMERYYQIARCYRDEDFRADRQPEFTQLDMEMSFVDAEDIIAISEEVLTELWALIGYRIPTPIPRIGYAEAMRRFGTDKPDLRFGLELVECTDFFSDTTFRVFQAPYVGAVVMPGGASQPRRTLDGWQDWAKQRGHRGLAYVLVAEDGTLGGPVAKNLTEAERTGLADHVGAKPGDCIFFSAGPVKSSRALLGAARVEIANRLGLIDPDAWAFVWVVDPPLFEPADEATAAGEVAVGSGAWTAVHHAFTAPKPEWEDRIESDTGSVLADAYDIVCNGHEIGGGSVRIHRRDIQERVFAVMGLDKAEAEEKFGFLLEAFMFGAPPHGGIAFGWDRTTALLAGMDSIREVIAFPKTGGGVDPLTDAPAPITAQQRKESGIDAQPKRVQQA
The assay is described as follows: Assay for Asp RNA synthetase-1 from Mycobacterium tuberculosis. The format is functional. The note with it: 30 µM.

Assay [4] addresses AMP-activated protein kinase, AMPK (Homo sapiens) (UniProt P54646+O43741+P54619+Q9UGJ0+Q9Y478+Q13131+Q9UGI9). The assay is described as follows: AMP-dependent Kinase enzyme assay. An in vitro enzyme assay that detects ADP turnover that is directly proportional to AMPK activity. This uses naive AMPK that is activated during the assay with MK-8722. The assay is classed as functional. The note with it: 30 µM.

Assay [5] addresses Sialic acid-binding Ig-like lectin 9 (Homo sapiens) (UniProt Q9Y336). Nature of the assay: Hs-Siglec9 ALPHAscreen SOP 20170721. The note with it: 10 µM. Background: In Alpha technology, singlet oxygen from a donor bead excites a nearby acceptor bead.
For another assay, the system named is Trypanosoma cruzi. Nature of the assay: Trypanosoma cruzi phosphomannomutase and mannose-1-phosphate guanylyltransferase assay. The assay is classed as functional. The note with it: 10 µM.
In assay [6] the target is T3, Arginase-2, mitochondrial (Homo sapiens) (UniProt P78540).
T3 sequence (whole entry): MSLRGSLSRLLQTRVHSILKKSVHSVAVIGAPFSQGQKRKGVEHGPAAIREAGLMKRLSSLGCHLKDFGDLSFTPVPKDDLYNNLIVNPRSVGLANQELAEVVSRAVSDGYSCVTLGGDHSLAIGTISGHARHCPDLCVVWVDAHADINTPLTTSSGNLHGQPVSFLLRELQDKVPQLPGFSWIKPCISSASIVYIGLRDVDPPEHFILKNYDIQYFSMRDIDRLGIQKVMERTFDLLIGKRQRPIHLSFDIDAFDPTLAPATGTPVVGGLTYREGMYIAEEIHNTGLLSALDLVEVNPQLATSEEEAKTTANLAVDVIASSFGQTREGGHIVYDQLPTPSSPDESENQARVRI
The assay is described as follows: in vitro enzyme assay to detect the production of urea directly proportional to the activity of Arginase II. Note: in the data most compounds retested in dose-response had high values. The assay is classed as functional. The note with it: 33.3 µM.

In assay [7] the target is T4, Proteasome subunit beta (Trypanosoma cruzi) (UniProt O96673).
T4 sequence (whole entry): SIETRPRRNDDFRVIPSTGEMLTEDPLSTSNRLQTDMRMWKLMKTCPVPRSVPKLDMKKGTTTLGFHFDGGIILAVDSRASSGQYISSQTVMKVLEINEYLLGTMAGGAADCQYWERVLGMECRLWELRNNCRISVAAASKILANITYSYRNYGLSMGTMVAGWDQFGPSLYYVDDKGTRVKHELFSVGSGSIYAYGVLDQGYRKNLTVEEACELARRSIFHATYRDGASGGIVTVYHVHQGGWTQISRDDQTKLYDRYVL
Nature of the assay: Trypanosoma cruzi proteasome chymotrypsin-like activity (TcProtChymo) assay. Note: in the data most compounds retested in dose-response had high values. The assay is classed as functional. The note with it: 9.37 µM.

Another assay is filed under the species Homo sapiens. Nature of the assay: To identify inhibition of the IFN signalling (Jak-Stat) pathway via expression of an eGFP reporter gene under the control of an IFN-stimulated response element (ISRE) containing MxA promoter. The format is functional. The note with it: 30 µM. A general note: Reporter assays use an easily measured gene product as a stand-in for the process of interest.

Assay [8] concerns the target Shiga toxin 2 (Escherichia coli O157:H7) (UniProt P09385+P09386). The assay is described as follows: E. coli 0.157:H7 Shiga Toxin SOP - stx2 screening assay. The assay is classed as functional. The note with it: 30 µM.
Assay [9] concerns the target T5, Tyrosyl-tRNA synthetase, putative (Trypanosoma cruzi (strain CL Brener)) (UniProt Q4DSP6).
T5 sequence (whole entry): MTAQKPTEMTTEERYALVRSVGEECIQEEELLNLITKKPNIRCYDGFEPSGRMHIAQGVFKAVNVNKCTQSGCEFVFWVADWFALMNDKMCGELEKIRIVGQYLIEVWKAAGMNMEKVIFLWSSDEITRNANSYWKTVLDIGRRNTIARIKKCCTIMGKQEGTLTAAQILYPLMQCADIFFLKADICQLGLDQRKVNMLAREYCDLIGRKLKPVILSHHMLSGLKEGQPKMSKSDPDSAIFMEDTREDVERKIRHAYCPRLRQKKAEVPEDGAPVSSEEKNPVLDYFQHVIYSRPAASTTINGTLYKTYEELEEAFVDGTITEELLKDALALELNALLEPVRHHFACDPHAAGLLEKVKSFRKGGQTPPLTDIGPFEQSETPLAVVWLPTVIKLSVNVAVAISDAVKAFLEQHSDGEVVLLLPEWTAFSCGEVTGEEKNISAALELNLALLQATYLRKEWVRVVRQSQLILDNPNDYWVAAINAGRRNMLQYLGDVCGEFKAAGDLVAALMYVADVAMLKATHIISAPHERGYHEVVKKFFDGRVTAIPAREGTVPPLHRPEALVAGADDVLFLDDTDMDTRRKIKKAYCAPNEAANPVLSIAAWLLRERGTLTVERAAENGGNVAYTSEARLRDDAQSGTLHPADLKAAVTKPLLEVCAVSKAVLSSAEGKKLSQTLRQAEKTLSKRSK
The assay is described as follows: Trypanosoma cruzi tyrosyl tRNA synthetase (TcYRS) _High Tyrosine SOP. Note: in the data most compounds retested in dose-response had high values. The assay is classed as functional. The note with it: 30 µM.

Assay [10] concerns the target T5, Tyrosyl-tRNA synthetase, putative (Trypanosoma cruzi (strain CL Brener)). Nature of the assay: Trypanosoma cruzi tyrosyl tRNA synthetase (TcYRS) SOP. The assay is classed as functional. The note with it: 30 µM.
The target of assay [11] is Chromo domain-containing protein 1 (Saccharomyces cerevisiae (strain ATCC 204508 / S288c) (Baker's yeast)) (UniProt P32657). Nature of the assay: ScCHD-1 Enzyme Inhibition Assay. Note: in the data most compounds retested in dose-response had high values. The assay is classed as functional. The note with it: 30 µM.
Chain of Chromo domain-containing protein 1 (Saccharomyces cerevisiae (strain ATCC 204508 / S288c) (Baker's yeast)) (P32657 whole entry, the tested form may be a part): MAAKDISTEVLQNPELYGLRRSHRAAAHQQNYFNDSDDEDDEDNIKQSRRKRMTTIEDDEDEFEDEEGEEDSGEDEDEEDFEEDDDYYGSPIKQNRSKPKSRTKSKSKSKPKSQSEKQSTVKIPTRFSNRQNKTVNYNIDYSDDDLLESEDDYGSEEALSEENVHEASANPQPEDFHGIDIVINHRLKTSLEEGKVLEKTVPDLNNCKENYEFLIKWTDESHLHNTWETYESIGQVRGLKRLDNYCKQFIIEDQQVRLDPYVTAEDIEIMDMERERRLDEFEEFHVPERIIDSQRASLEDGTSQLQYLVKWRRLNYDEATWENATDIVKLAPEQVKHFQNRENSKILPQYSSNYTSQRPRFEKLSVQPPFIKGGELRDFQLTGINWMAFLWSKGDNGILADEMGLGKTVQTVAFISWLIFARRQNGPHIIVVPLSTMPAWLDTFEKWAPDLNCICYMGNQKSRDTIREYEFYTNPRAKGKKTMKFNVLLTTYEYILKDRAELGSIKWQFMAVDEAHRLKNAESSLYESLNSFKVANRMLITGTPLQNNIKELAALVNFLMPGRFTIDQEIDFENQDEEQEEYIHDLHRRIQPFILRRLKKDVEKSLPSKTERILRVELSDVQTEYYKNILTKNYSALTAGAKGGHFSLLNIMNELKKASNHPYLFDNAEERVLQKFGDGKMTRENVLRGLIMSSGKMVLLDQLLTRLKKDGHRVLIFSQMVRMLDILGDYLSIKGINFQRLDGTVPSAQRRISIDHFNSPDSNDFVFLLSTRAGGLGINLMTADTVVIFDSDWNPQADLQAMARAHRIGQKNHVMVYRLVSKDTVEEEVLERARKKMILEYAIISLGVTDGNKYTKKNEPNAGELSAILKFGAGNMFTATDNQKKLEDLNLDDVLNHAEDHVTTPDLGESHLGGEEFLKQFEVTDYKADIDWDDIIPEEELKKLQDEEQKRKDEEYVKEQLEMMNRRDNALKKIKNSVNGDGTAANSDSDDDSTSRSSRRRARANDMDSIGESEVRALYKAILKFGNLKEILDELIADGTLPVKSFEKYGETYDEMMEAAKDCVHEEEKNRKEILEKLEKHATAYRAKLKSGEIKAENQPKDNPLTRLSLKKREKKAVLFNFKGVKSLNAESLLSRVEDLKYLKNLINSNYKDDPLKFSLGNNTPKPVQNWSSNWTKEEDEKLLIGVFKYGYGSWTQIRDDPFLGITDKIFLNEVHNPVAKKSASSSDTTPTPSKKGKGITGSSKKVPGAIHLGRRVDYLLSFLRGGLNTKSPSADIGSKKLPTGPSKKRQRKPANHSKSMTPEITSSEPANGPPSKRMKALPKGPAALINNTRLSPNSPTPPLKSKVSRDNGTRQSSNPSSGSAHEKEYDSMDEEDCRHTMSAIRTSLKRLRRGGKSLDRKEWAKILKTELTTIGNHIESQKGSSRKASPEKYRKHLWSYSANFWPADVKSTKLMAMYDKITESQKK

Chain of Protein translocase subunit SecA (Escherichia coli (strain K12)) (P10408 whole entry): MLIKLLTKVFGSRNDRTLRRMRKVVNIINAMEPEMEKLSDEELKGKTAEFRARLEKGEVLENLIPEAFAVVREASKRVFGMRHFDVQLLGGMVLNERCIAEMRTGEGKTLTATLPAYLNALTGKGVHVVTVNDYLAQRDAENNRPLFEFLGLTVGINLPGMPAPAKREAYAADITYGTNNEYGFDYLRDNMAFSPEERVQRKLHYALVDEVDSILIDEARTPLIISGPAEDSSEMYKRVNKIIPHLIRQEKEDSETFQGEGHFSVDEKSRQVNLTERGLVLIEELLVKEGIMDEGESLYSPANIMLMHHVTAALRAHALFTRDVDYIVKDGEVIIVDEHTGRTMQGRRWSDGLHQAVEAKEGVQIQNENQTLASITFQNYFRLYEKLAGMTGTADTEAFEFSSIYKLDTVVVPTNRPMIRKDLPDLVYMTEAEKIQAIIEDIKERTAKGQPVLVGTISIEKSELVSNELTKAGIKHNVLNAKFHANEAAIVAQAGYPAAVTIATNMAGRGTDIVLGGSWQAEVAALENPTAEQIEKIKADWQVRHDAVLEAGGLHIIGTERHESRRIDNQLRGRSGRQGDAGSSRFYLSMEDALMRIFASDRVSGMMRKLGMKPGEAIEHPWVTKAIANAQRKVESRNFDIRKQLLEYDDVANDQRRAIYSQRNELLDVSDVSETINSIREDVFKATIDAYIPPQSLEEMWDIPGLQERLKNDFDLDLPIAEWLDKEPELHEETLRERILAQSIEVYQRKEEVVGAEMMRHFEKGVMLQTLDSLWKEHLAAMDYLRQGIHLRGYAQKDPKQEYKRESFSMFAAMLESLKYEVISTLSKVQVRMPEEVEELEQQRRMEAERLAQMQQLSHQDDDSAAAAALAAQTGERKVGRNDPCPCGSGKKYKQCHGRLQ
Chain of Sialic acid-binding Ig-like lectin 9 (Homo sapiens) (Q9Y336 whole entry): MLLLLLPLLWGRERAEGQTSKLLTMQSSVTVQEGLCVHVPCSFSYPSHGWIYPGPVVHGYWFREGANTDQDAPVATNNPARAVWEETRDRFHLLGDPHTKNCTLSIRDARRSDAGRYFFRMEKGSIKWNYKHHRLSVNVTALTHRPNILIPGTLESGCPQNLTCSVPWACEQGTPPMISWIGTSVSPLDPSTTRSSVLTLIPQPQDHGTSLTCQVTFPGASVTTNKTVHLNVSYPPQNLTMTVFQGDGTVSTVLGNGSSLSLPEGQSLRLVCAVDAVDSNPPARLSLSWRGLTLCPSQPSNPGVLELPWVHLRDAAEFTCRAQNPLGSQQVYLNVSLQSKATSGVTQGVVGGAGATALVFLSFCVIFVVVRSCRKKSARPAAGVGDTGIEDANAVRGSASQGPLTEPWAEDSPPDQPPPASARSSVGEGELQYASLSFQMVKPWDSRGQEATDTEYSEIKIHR

Regarding `Cc1nc(CN2CCOCC3(CCN(c4ncccn4)C3)C2)cs1` (configuration not stated), the Percent Effect in assay [1] is -4.37%; in assay [2], 10.8%; in [3], 2.24%; in assay [4] it was 2.91%; in [5], -0.742%; in the assay with Trypanosoma cruzi, 1.17%. The Percent Effect was 3.75% in assay [6]; 6.68% in [7]; -5.73% in the assay listed under Homo sapiens; -14.6% in [8]; 13.9% in assay [9]; 11% in assay [10]. For the same compound, in assay [11], the Percent Effect is -4.52%.
Take `Cc1nc(N(C)C)nc2c1COCC21CCN(CC2CC2)C1` (configuration not stated): the Percent Effect in assay [1] was -3.83%; in [2], -8.11%; in [3] it was 3.96%; in assay [4], -0.232%; in [5] it was 1.53%; with Trypanosoma cruzi it was -5.86%. Also, the Percent Effect in assay [6] is 1.25%; in assay [7], 7.18%; in the assay filed under Homo sapiens, 4.17%; in assay [8], -14.2%; in [9], 6.93%; in assay [10] it was 6.1%. Also, the Percent Effect in assay [11] is -5.03%.
As for `O=C(NC[C@]12COC[C@H]1CN(Cc1cccnc1)C2)c1ccno1`, the Percent Effect in [1] is 0.292%; in assay [2] it was 13.3%; in assay [3] it was 0.956%; in [4], 8.36%; in assay [5], -8.01%; with Trypanosoma cruzi, -4.13%. For the same compound, the Percent Effect in [6] was -0.233%; in assay [7], 2.73%; in the assay listed under Homo sapiens, -4.47%; in [8], -10.4%; in assay [9], 9.57%; in assay [10], 19.2%. Further, the Percent Effect in [11] is -7.79%.
Take `O=C(N[C@H]1CN[C@H]2CCCO[C@H]21)c1cccnc1`: the Percent Effect is 1.71% in [1]; 16.4% in [2]; -0.775% in assay [3]; -3.57% in [4]; 7.91% in assay [5]; 5.36% with Trypanosoma cruzi. Moreover, the Percent Effect is -2.4% in assay [6]; 9.33% in [7]; 8.46% in the assay filed under Homo sapiens; -2.82% in [8]; 8.33% in [9]; 11.1% in [10]. Moreover, the Percent Effect in assay [11] is -3%.
In the case of `Cc1cc(CN2C[C@@H]3CCCO[C@@H]3[C@H](Nc3ccccn3)C2)no1`, the Percent Effect in assay [1] is -6.36%; in assay [2] it was 8.11%; in [3] it was 1.17%; in assay [4], 2.41%; in assay [5], 16.5%; in the assay on Trypanosoma cruzi it was 1.47%. The Percent Effect in [6] amounted to 4.22%; in [7] it was 7.3%; in the assay filed under Homo sapiens, 2.28%; in assay [8], 10.7%; in assay [9], 5.38%; in assay [10], 16.1%. Moreover, the Percent Effect in assay [11] is -5.82%.
Consider `Cc1cc(CN2CC[C@H]3C[C@H](C(=O)N(C)C)O[C@@H]3C2)no1`, for which the Percent Effect in assay [1] is -4.45%; in assay [2], 3.9%; in assay [3], -0.0763%; in assay [5], 14.4%; with Trypanosoma cruzi, 5.36%; in [6], 12.6%. For the same compound, the Percent Effect in assay [7] was 13.3%; in the assay listed under Homo sapiens, -6.77%; in [8], -6.84%; in assay [9], 2.63%; in [10] it was -5.13%; in assay [11], 20.4%.
